Source: PubChem (National Center for Advancing Translational Sciences (NCATS))
TDP1 inh = blocks human tyrosyl-DNA phosphodiesterase 1 | recombinant TDP1, AlphaScreen DNA substrate cleavage | Potency, µM (doses to about 130 µM), most hits filed as inhibitors | AID 485290 | actives 0.28% (n = 350,000); also: nearly all actives have a fitted effect of over 40% in size
Target sequence (Q9NUW8 whole entry, looked up): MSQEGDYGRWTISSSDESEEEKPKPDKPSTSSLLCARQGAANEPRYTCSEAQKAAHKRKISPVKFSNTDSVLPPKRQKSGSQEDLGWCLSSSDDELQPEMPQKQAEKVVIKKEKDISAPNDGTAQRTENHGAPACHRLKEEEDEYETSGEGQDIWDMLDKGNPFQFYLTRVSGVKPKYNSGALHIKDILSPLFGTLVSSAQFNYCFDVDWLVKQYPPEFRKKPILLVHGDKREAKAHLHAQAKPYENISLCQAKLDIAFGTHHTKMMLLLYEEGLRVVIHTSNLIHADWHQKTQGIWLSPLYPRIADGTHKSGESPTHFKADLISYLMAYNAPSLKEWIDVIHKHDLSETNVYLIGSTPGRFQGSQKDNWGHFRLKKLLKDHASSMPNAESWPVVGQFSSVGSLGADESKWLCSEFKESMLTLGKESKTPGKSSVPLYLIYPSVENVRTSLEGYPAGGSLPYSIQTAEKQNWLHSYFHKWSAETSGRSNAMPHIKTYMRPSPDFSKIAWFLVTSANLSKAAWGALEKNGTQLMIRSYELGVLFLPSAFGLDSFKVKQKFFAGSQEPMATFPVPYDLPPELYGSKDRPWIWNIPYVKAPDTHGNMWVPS
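Recombinant E. coli-expressed Tdp1 (1 nM) preincubated with compound 15 min at RT, then 5'-biotin/3'-phosphotyrosine-FITC DNA substrate (15 nM) added for 5 min. AlphaScreen beads (10 ug/ml) added, 10 min RT; tyrosine-FITC cleavage read as signal loss.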
ClpP mod = qHTS Assay for Activators of ClpP | actives 1.9% (n = 340,000) | ATP-dependent Clp protease proteolytic subunit (Bacillus subtilis (strain 168)), P80244 | purified B. subtilis ClpP, FRET peptide cleavage, 20 min | Potency, µM (top dose mostly 57.5 µM); active = well fitted falling curve with a large enough effect; inconclusive = small, poorly fitted or top-dose-only effect; inactive = no such curve, though single readings can be large or run the other way; also: the source files actives as falling curves though it sought activators and does not explain the sign; nearly all actives have a fitted effect of over 65% in size
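FRET quenching reversal measured ClpP activation: 10 microg/mL B. subtilis ClpP at pH 8 with the FRET-FV decapeptide, read at 430 nm after 320 nm excitation. The 20-min minus 0-min signal was scaled between DMSO/no-enzyme wells and ADEP (5.8 microM final).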
DT40 TDP1 no CPT = qHTS for Inhibitors of human tyrosyl-DNA phosphodiesterase 1 (TDP1): qHTS in cells in absence of CPT | Potency, µM (doses to about 46.2 µM), most hits filed as inhibitors | actives 15% (n = 420,000) | DT40 Tdp1-/- hTDP1 cells, no CPT, ATP luminescence, 48 h | AID 686978, 2013; also: nearly all actives have a fitted effect of over 55% in size
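Chicken DT40 Tdp1-/- cells stably complemented with human TDP1 were seeded at 400 cells/well with DMSO in place of 20 nM camptothecin. After compound pinning, cells grew at least 48 hr at 37 °C; viability read by CellTiter-Glo luminescence.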
TDP1 cell CPT = DT40-hTDP1 cell growth loss with CPT | chicken DT40 Tdp1-/-;hTDP1 cells + 20 nM CPT, ATP luminescence, 48 h | Potency, µM (doses to about 46.2 µM), usual class: inhibitors | actives 12% (n = 420,000); also: nearly all actives have a fitted effect of over 55% in size
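Cell growth measured by CellTiter-Glo luminescence after a minimum 48 h, 37 C compound exposure with 20 nM CPT in Tdp1-knockout DT40 cells stably expressing hTDP1, seeded 400/well; qHTS titration format.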
Hits are given with their value; 0 = inactive; ? = inconclusive; - = no result given; [ ] = dose if it differs, or a comment. This is a sample that favours compounds with a hit; in the whole collection about 17% have one here. Unless noted, calls follow the shape of the dose curve; as a rule, active = well fitted curve in the direction sought with a large enough effect; inconclusive = small, poorly fitted or top-dose-only effect, or another doubt; inactive = no such curve, though single readings can be large; an effect the other way counts as inactive or inconclusive.

SMILES | TDP1 inh | ClpP mod | DT40 TDP1 no CPT | TDP1 cell CPT
CCCCN(CCCC)S(=O)(=O)c1ccc(N2CCCC2=O)c([N+](=O)[O-])c1 | - | 0 | 20.6µM | ?
COc1ccc(-c2nc(Cn3c(=O)cc(-c4ccccc4)c4c(C)nn(C)c43)c(C)o2)cc1OC | 0 | 0 | ? | ?
COc1ccc(CCNC(=O)C2CC3Cn4c(nc5cc(Cl)c(Cl)cc54)C3N2C)cc1 (stereo not drawn) | 0 | 0 | ? | 20.6µM
O=C(/C=C/c1ccccc1)N1CCN(c2cccc(Cl)n2)CC1 | 0 | 0 | 0 | 0
Cc1cc(C)nc(NC(=NCCc2c[nH]c3ccccc23)NC(=O)Nc2ccccc2)n1 | 0 | 0 | 18.4µM | ?
Cc1ccc(C)c(NC(=O)CSc2nc(=O)n(CCN(C)C)c3c2CCC3)c1 | 0 | 0 | 0 | 0
COc1ccccc1Cc1c(-c2ccc(OC)c(OC)c2)nc2c3ccccc3ccn12 | - | 0 | 23µM | ?
O=c1onc2cnc3ccccc3n12 | 0 | - | 13µM | ?
COc1ccc(NC(=O)c2cc(S(=O)(=O)N3CCc4ccccc43)cn2C)cc1 | - | 0 | ? | 10.3µM
CCOC(=O)Cc1c(C)nc2cc(-c3ccc(C)cc3)[nH]n2c1=O | 0 | 16µM | 0 | 0
O=C(/C=C/[C@H]1O[C@@H](n2ccc(=O)[nH]c2=O)[C@H](O)[C@@H]1O)NCc1cccc2ccccc12 | - | 0 | 0 | 0
CC1(C)Cc2c(c(N3CCOCC3)nc3sc(C(=O)Nc4cccc(Cl)c4)c(N)c23)CO1 | 0 | ? | ? | 18.4µM
CC1(O)C(=O)C=C2C=C3CCCN3C=C2C1=O (stereo not drawn) | 0[21 µM] | - | - | -
COc1cc(CNC2CCCCCCC2)cc(Cl)c1OC | - | 0 | ? | ?
COc1ccc(F)cc1S(=O)(=O)NCC1CCCO1 (stereo not drawn) | - | 0 | 0 | 0
CCOC(=O)CC1Sc2ccccc2NC1=O (stereo not drawn) | 0 | 0 | 0 | 0
CCOc1cc2c(cc1OCC)C(c1ccccc1)N(c1ccc(C(=O)O)cc1)C(=O)C2 (stereo not drawn) | 0 | - | 0 | 0
COc1cc(C(=O)NCC(c2ccc(N(C)C)cc2)N2CCc3ccccc32)cc(OC)c1OC (stereo not drawn) | 0 | 0 | 18µM | 7.3µM
CCN(CC)C(=O)c1ncn(Cc2ccccc2)c1C(=O)N(CC)CC | 0 | 0 | 0 | 0
Cc1occc1C(=O)Nc1cccc(-c2nc(CNC(=O)c3ccc4ccccc4n3)c(C)o2)c1 | - | - | 6.5µM | 8.2µM
COc1ccc(Nc2nc3c([nH]2)c(=O)[nH]c(=O)n3C)cc1 | 0 | - | 0 | 0
CN(Cc1cccnc1)Cc1cn(C)nc1-c1ccc(Oc2ccccc2)cc1 | 0 | - | 18.4µM | ?
Cc1nn(Cc2c(F)c(F)c(F)c(F)c2F)c(C)c1NC(=O)c1cccc(COc2ccc(Cl)cc2)c1 | 0 | 0 | 7.3µM | 10µM
COc1cc2sc3cc(NCC[C@@H]4CCCN4C)ccc3c(=O)c2cc1OC | 0 | ? | ? | ?
O=C(CCS(=O)(=O)c1nc(-c2ccc3c(c2)OCO3)cc(C(F)(F)F)n1)Nc1ccc(Br)cc1 | 0 | ? | 3.26µM | 4.11µM
SMILES | TDP1 inh | ClpP mod | DT40 TDP1 no CPT | TDP1 cell CPT
O=C(CCCN1C(=O)C2CCCCN2C1=O)N1CCN(c2ccc([N+](=O)[O-])cc2)CC1 (stereo not drawn) | 0 | ? | 23.1µM | ?
O=C(Nc1ccccc1N1CCCC1)c1ccccc1F | 0 | - | 0 | ?
CN(C)c1ccc(/C=N/NC(=O)c2ccc3c(c2)OCO3)cc1 | - | 0 | 0 | 0
CC1(C)CC(=O)N(CC(=O)NCc2ccccc2)c2ccccc2S1(=O)=O | 0 | 0 | 0 | 0
COc1ccc(NC(=S)NC(=O)/C=C/c2ccc(F)cc2)cc1 | - | 0 | 0 | 0
Cc1ccccc1CN1C(=O)CN(S(C)(=O)=O)CC1(C)C(=O)Nc1ccc2c(c1)OCCO2 (stereo not drawn) | - | 0 | 0 | 0
COc1ccc(-c2nnc3sc(-c4cccs4)nn23)cc1OC | 0 | 0 | 11µM | 10µM
CC(=O)c1cc(-c2ccc(F)cc2)n(CC(=O)NCc2ccc(C)cc2)c1C | 0 | 0 | 8.2µM | 16µM
COc1cccc(-c2cnc3c(NC(C)=O)cc(-c4ccsc4)cn23)c1 | - | ? | 15µM | 13µM
CCCCn1c(N)c(N(CC(C)C)C(=O)CCN2C(=O)C3CC=CCC3C2=O)c(=O)[nH]c1=O (stereo not drawn) | - | 0 | 0 | 0
CCOC(=O)c1ccc(CNc2ncnc3nc[nH]c23)cc1 | 0 | 0 | 11.2µM | 3.98µM
CC(C)(C)c1ccc(OCCNC(=S)Nc2ccccc2)cc1 | 0 | - | 5.8µM | 2.91µM
COc1ccc(-c2nc3ccccc3o2)cc1NC(=O)COc1c(C)cc(Cl)cc1Cl | - | 0 | 5.17µM | 2.91µM
Cc1nc(C)c(C(=O)NCc2nc(-c3cccc(NC(=O)c4ccccn4)c3)oc2C)s1 | - | - | 2.9µM | 3.3µM
Cc1ccnc(NC(c2cccc(O)c2)c2ccc3ccc(C)nc3c2O)c1 (stereo not drawn) | - | 0 | ? | ?
O=C(O)Cc1nnc(-c2cc3ccccc3[nH]2)s1 | 0 | - | - | -
O=C(Nc1ccc2c(c1)OCO2)C(=O)c1c[nH]c2ccccc12 | 0 | 0 | 0 | 0
COCCNC(=O)C1CCC(CNS(=O)(=O)c2ccccc2)CC1 (stereo not drawn) | - | 0 | 0 | 0
O=C(Cc1ccccc1)Nc1ccccc1N1CCN(c2ccccc2)CC1 | 0 | 0 | ? | ?
COC(=O)[C@@]1(Cc2ccccc2)[C@H]2c3cc(C(=O)N4CCCC4)n(Cc4ccc(O)c(OC)c4)c3C[C@H]2CN1C(=O)c1ccccc1 | 0 | - | - | -
CN(Cc1nc2ccccc2c(=O)[nH]1)C(=O)c1cc(C2CC2)nn1-c1ccccc1 | 0 | 0 | ? | 13µM
CC1=NN(C(N)=S)C(=O)C1N=Nc1ccccc1 (stereo not drawn) | 0 | 0 | ? | ?
COc1cc(NC(=O)Cc2nn(C)c(=O)c3ccccc23)cc(OC)c1OC | 0 | 0 | ? | ?
CN(CCOc1ccccc1)S(=O)(=O)c1ccc2oc3ccccc3c2c1 | 0 | ? | 23µM | ?
Cc1ccc(CCS(=O)(=O)c2ccc(C(C)(C)C)cc2)cn1 | - | 0 | ? | ?
Cc1ccc(CNC(=O)c2ccc(N3CCC4(CC3)CC(c3ccccc3)=NO4)c(NC(=O)c3cccc(C)c3)c2)cc1 | 0 | 0 | 0 | 0
